# Measurements published in PubChem BioAssay AID434973 (Sanford-Burnham Center for Chemical Genomics, 2010).
# Hit rate of the full screen: of about 330,000 compounds, about 4,900 (1.5%) were called active. Many of the other results were omitted from the sample, so actives are more common in it than they were. Unmarked numbers belong to inactive results.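 How the source made its calls: active means inhibition above about 50% at the single test dose (limit read from the data); inactive means the rest.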
# Molecular target: Sentrin-specific protease 7 (Homo sapiens) (UniProt Q9BQF6)
# Test: blockers of human SENP7 peptidase activity – biochemical, luminescence, uHTS, primary screen (AID 434973);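 further: plate controls were DMSO with enzyme for no effect and no enzyme buffer wells for full effect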
# Conditions: recombinant SENP7, Z-RLRGG-aminoluciferin luminescence, 40 min; at 5 µM; active compounds read high
row,SMILES,inhibition
1,CCCCCc1ccc(-c2ccc(C(=O)O)cc2)nc1,92.8% (active)
2,O=C(CNC(=O)OCc1ccccc1)NC1CCCCNC1=O (stereo not given),4.12%
3,O=c1oc2cc(O)ccc2cc1-c1ccc(F)cc1,100% (active)
4,CN1CCN(S(=O)(=O)c2ccc(Nc3ccc(F)cc3)nc2)CC1,-1.19%
5,CCNC(=S)N1CCC(c2nc3cc(C)c(C)cc3[nH]2)CC1,1.02%
6,CN(C)CCCN(C(=O)c1ccc(S(=O)(=O)N2CCCCCC2)cc1)c1nc2cc3c(cc2s1)OCCO3,4.88%
7,CCn1cc(C(=O)N[C@@H](C)C(=O)NCCO)c(=O)c2cc3c(cc21)OCO3,-6.11%
8,O=C(COC(=O)c1ccc2c(c1)OCCO2)NCc1ccccc1Cl,-9.15%
9,CCOc1cc(/C=C/C(=O)OCC(=O)NCCN2C(=O)CSC2=O)ccc1OCC(C)C,4.69%
10,Cc1cccc(/C(N)=N/OC(=O)c2ccccc2Cl)c1,98.2% (active)
11,CCC(C)CCN1CCN=C1N(C)C (stereo not given),9.82%
12,CCCCC/C=C/C1=CC(=O)C[C@H](c2ccc(Cl)cc2)C1,2.82%
13,CNC(=S)Nc1ccc([N+](=O)[O-])cc1,-6.08%
14,CC(C)CCN1NC2(CCC(C)CC2)NC1=S (stereo not given),-7.22%
15,Cc1c(C(=O)Nc2ccccn2)oc2ccc(Br)cc12,65.6% (active)
16,O=C(CN1C(=O)NC2(CCCC2)C1=O)OCCOc1ccc(F)cc1,2.48%
17,O=C(COc1cccc(Cl)c1)NCc1ccccc1,-0.414%
18,Fc1ccccc1/C=N/Nc1cc(N2CCCCC2)ncn1,69.8% (active)
19,CC(C)n1cnc2c(NCc3ccccc3)cc(N[C@@H](CO)Cc3ccccc3)cc21,35.9%
20,COC(=O)c1ccc(NC(=O)CSc2nnc(Cc3cccn3C)n2-c2ccc(F)cc2)cc1,9.96%
21,COc1ccc(C(=O)Nc2ccc3nc(N4CCCCC4)cc(C)c3c2)cc1OC,-1.83%
22,CCNC(=S)N1CCN(CCN=CC2=C(O)CC(C)(C)CC2=O)CC1,-0.44%
23,CCCCN1Cc2c(nc3cc(-c4ccccc4)[nH]n3c2=O)C1=O,-4.67%
24,COc1ccc(CN2CCOC2=O)cc1OC,0.943%
25,O=C(COC(=O)c1ccco1)Nc1ccc(Cl)cn1,4.97%
